Hits are enriched below; roughly 2.2% of the tested compounds scored in any of these assays.
Shn3 inh set2 – Schnurri-3 reporter inhibition in Clone20 osteoblasts. Clone20 osteoblast Shn3 3'UTR firefly luciferase, 24 h. inhibition, % at 12.5 µM. actives 0.52% (n = 360,000);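 active = mean inhibition of at least 75% with every replicate also reaching 75%; inconclusive = mean inhibition at least 75% but some replicate below; inactive = mean inhibition below 75%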;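 also: 0% = median of neutral control wells and 100% = pilot-screen positive control compound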
CSC inhib – blocks cancer stem cells. cancer stem cell-like cells viability, luminescence. inhibition, % at 7.5 µM. actives 1.1% (n = 300,000); in the data active = inhibition above about 75%; inconclusive = no clear call, values can overlap the other calls; tested in HMLE shEcad cells
PfHsp90 yeast 2 – growth inhibition of yeast expressing Plasmodium Hsp90; actives 0.32% (n = 310,000); inhibition, % at 9.4 µM; S. cerevisiae expressing PfHsp90, BacTiter-Glo ATP, 48 h; yeast lacking PDR1 and PDR3 efflux regulators; AID 504621;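 active = every replicate shows inhibition above about 80%, whatever the replicate mean, limit read from the data; inconclusive = mean inhibition reaches the set limit but some replicate falls short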;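 also: 0% = DMSO neutral controls and 100% = 20 µM radicicol positive controls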
Calb FLC – C. albicans growth modulation with fluconazole; C. albicans CaCi-2 (fluconazole-resistant clinical isolate) + fluconazole, Alamar Blue growth, 48 h; growth inhibition, % (concentration not given with the values); actives 0.57% (n = 300,000); AID 1979;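 active = growth inhibition above about 58% in most replicates, limit read from the data, passing the limit was not always enough; inconclusive = exactly half the replicates above a set limit; inactive = most replicates below a set limit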;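 also: all wells also contain fluconazole at 8 µg/ml as a sub-toxic cotreatment; 0% = median of DMSO wells and 100% = median of geldanamycin control wells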
Beta apoptosis – blocks beta cell apoptosis | protection from apoptosis, % (test concentration not listed) | INS-1E cytokine-induced death, ATP luminescence, 48 h; percent of positive-control rescue, neutral wells zero | actives 0.8% (n = 300,000);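 active = Every replicate reaches about 75%, or at least half do and their mean reaches it too, limit read from the data; inconclusive = At least half of replicates reach the limit but their mean does not; inactive = Under half of replicates reach the limit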;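 also: 0% = cytokine-treated negative control wells and 100% = positive control rescue; higher means more ATP so stronger rescue from cytokine killing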
* hit, by the source's call; ? = inconclusive; . = no result given.

SMILES	Shn3 inh set2	CSC inhib	PfHsp90 yeast 2	Calb FLC	Beta apoptosis
CN(C)CC(C(=O)Cc1ccccc1)c1ccccc1 (configuration not stated)	95*	.	.	.	.
CCN1CCN(C(=O)COc2ccc3oc4c(c3c2)CCCC4)CC1	-4	-4	2	.	-4
Cn1c(O)c(C(=N)COc2cccc(Cl)c2)c(=O)n(C)c1=O	-3	1	20	-7	5
CCOc1cc2c(cc1OCC)-n1cccc1C(c1ccc(OC)cc1)NC2 (configuration not stated)	21	8	-5	11	6
CC1CCN(C(=O)CCl)CC1	-9	3	-48	?	-3
CC1CCCCC12C(=O)NC(=O)NC2=O (configuration not stated)	4	.	12	.	.
COc1ccc(OC)c(CN2CCCC(C(=O)c3sccc3C)C2)c1 (configuration not stated)	.	10	-1	-16	6
Cc1ccccc1[N+](=O)[O-]	-8	-13	8	.	5
CC(C)=CCc1c(O)cc2c(c1O)C(=O)CC(c1ccc(O)cc1)O2 (configuration not stated)	17	99*	59	3	.
COc1cccc(Oc2c(C)oc3cc(OC(=O)N(C)C)ccc3c2=O)c1	-12	3	.	-18	.
Cc1cc([N+](=O)[O-])c2ccccc2[n+]1[O-]	?	32	108*	?	115*
C[C@@H]([C@@H](O)c1ccccc1)N(C)C(=O)Cc1ccccc1	2	-10	7	8	-12
Cn1c(O)c(C(=O)c2ccccc2)c(=O)n(C)c1=O	5	-12	4	-2	-1
Cc1c(C(=O)N2CCC3(CC2)OCCO3)sc2ncnc(N3CCN(c4ccccn4)CC3)c12	18	4	-28	.	-3
CC1(C)CN=C(NCc2ccccc2Cl)S1	2	.	.	-29	-11
COc1cccc2cc(-c3cc(=O)oc4ccc(OC(=O)N(C)C)cc34)oc12	-9	11	19	-6	-6
COc1ccc(C(=O)NC(=S)N2C[C@H]3C[C@H](C2)c2cccc(=O)n2C3)cc1	19	-7	1	-1	-2
CCOC(=O)c1c(-c2ccc(OC)cc2)oc2ccc(OC(=O)N(C)C)cc12	40	76*	?	-34	3
CC1=CC2OC3CC4OC(=O)C=CC=CC(C(C)O)OCC(O)C5(C)OC5C(=O)OCC2(CC1O)C4(C)C31CO1 (configuration not stated)	98*	.	-13	.	.
O=C(NC1CCCCC1)N1Cc2ccccc2-n2nncc2C1	5	.	-8	.	.
C/C(=N\Nc1ccccc1)c1c(O)[nH]c(=O)[nH]c1=O	5	82*	17	-21	.
C/C(=N\Nc1ccccc1)c1c(O)n(-c2ccccc2)c(=O)[nH]c1=O	0	75*	2	-21	1
CC(=NCCCn1ccnc1)c1c(O)n(-c2ccccc2)c(=O)[nH]c1=O	-14	-13	1	3	.
Cc1cc(C)cc(N2C(=O)NC(=O)/C(=C/c3cccn3-c3ccc(Cl)cc3)C2=O)c1	75	75*	-12	-4	-7
C/C(=N\Nc1ccccc1)c1c(O)n(Cc2ccccc2)c(=O)[nH]c1=O	15	110*	-4	19	3
SMILES	Shn3 inh set2	CSC inhib	PfHsp90 yeast 2	Calb FLC	Beta apoptosis
COc1ccc(NC(=O)c2cn(CCC#N)nc2-c2ccc(OC)c(OC)c2)cc1	9	-2	19	1	-8
C/C(=N\Nc1ccccc1)c1c(O)n(C)c(=O)n(C)c1=O	4	91*	-31	-1	-4
CC1CC2CC(=O)CCC2(C)C2CCC3(C)C(O)CCC3C12 (configuration not stated)	11	.	.	.	.
CC(O)C1C=CC=CC(=O)OC2CC3OC4C5OC5(C)C(O)CC4(COC(=O)C(O)C(C)CCO1)C2(C)C31CO1 (configuration not stated)	96*	.	-4	.	.
O=C(Nc1ccc(F)cc1)OC1CN2CCC1CC2 (configuration not stated)	2	-1	7	5	.
Cc1oc2ccc(OC(=O)N(C)C)cc2c1C(=O)OC(C)C	11	-8	0	107*	-2
Cc1ccc(CN2Cc3ccc(Br)cc3-n3nncc3C2)cc1	2	.	.	.	.
C/C(=N\NC(=O)c1ccccc1O)c1c(O)n(Cc2ccccc2)c(=O)[nH]c1=O	.	1	23	-28	3
Cc1nc2c(=O)n(C)c(=O)nc-2n(C)n1	98*	2	7	19	106*
CN1CC2CN(Cc3ccccc3)S(=O)(=O)C2C1 (configuration not stated)	-6	.	.	.	.

Bioassay records from PubChem.
